# Assay results reported in PubChem BioAssay (EPA / NIEHS).
# Several values for one entry are separate records, joined by “and”; a condition that tells them apart may be missing. Identical values can stand only once. Records with an inconclusive call do not appear. The source holds several records for some structures; these can differ, active in one and inactive in another. Activity calls are given as the source filed them. Rule for the calls: active = hit-call score of the fitted dose curve at least 0.9, where 1 is the maximum; inconclusive = response in the unintended direction; inactive = score below 0.9.
# Key:
# [1] = ATG_M_06_XSP2: Attagene TRANS-FACTORIAL Multi-Species (XSP2) HepG2 Assay for M06 Transcription Factor (Internal Marker) (AID 2283811);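 note: hits are increases in signal above the DMSO baseline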
# Summary of the method: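 HepG2, multiplexed reporter transfection; 24 h dosing; AR stimulated with 3 nM 6-alpha-fluorotestosterone + 1.5 nM norgestrel; RNA → RT-PCR → 6-FAM primer extension → HpaI → CE. Positive direction vs DMSO.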
# [2] = test system: turtle Estrogen Receptor (ERa), gene 101933533; assay: ATG_trERa_XSP2: Attagene TRANS-FACTORIAL Multi-Species (XSP2) HepG2 Assay for turtle Estrogen Receptor (ERa) (AID 2283812);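 note: human HepG2 liver cells transiently expressing turtle ERa-Gal4 chimeric receptor; actives raise reporter signal above DMSO so AC50 reflects agonist activity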
# Summary of the method: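 HepG2 cells transiently transfected with GAL4-UAS reporter units expressing turtle ERa-Gal4 chimera. Reporter mRNA measured after 24 h dosing by RT-PCR, fluorescent labelling and capillary electrophoresis; gain of signal fitted versus DMSO.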
# [3] = molecular target: Estrogen receptor beta (Homo sapiens) (UniProt Q92731); assay: ATG_hERb_XSP2: Attagene TRANS-FACTORIAL Multi-Species (XSP2) HepG2 Assay for human Estrogen Receptor (ERb) (AID 2283813);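 note: actives raise reporter mRNA above DMSO so AC50 reflects agonist induction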
# Sequence of Estrogen receptor beta (Homo sapiens) (Q92731 whole entry, looked up, the tested form may be a part): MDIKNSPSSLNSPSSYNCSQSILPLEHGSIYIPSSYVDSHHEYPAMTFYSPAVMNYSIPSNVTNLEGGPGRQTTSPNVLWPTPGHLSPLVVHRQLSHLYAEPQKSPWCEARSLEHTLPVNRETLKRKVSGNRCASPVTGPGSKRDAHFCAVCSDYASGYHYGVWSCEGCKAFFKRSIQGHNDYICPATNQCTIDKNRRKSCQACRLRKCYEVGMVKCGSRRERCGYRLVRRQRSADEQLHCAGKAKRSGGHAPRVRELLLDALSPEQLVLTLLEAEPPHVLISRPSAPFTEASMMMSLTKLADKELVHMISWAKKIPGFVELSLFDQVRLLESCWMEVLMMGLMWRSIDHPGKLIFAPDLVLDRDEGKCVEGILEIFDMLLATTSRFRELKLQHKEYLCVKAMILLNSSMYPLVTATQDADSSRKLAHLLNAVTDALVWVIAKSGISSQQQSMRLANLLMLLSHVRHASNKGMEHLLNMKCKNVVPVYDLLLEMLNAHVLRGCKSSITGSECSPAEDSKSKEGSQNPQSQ
# Summary of the method: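 HepG2 cells transiently transfected with GAL4-UAS reporter units and chimeric human ERb-Gal4, 24 h exposure. Reporter mRNA quantified by RT-PCR with FAM labelling, HpaI digestion and capillary electrophoresis; gain of signal versus DMSO.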
# [4] = test system: turtle Androgen Receptor (AR), gene 101947425; assay: ATG_trAR_XSP2: Attagene TRANS-FACTORIAL Multi-Species (XSP2) HepG2 Assay for turtle Androgen Receptor (AR) (AID 2283815)
# Summary of the method: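 HepG2 cells transiently transfected with GAL4-UAS reporter units for chimeric NR-Gal4 receptors; 24 h dosing in presence of 3 nM 6-alpha-fluorotestosterone and 1.5 nM norgestrel. Reporter mRNA by RT-PCR and capillary electrophoresis, gain of signal versus DMSO.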
# [5] = molecular target: zebrafish Estrogen Receptor (ER1), esr1 (gene 259252) (UniProt P57717); assay: ATG_zfER1_XSP2: Attagene TRANS-FACTORIAL Multi-Species (XSP2) HepG2 Assay for zebrafish Estrogen Receptor (ER1) (AID 2283816)
# Sequence of zebrafish Estrogen Receptor (ER1), esr1 (gene 259252) (P57717 whole entry, looked up, the tested form may be a part): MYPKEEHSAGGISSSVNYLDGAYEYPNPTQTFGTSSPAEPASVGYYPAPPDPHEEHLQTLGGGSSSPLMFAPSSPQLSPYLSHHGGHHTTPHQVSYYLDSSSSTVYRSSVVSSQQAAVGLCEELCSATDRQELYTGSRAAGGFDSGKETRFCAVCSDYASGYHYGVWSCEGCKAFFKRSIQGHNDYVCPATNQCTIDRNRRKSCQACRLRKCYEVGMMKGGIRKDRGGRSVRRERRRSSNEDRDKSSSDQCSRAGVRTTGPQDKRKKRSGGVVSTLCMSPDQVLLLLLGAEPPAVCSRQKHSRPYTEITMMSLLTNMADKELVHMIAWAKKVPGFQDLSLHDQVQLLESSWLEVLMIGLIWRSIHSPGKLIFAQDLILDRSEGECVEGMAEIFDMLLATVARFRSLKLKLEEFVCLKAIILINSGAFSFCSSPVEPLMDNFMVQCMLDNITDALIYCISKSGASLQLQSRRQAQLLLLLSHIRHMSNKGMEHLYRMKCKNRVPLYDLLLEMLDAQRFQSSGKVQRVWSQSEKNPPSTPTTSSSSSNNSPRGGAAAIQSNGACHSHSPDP
# Summary of the method: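 HepG2 cells transiently transfected with a GAL4-UAS reporter and a chimeric zebrafish ER1-Gal4 construct, dosed 24 h. Reporter mRNA quantified by RT-PCR, labelling, HpaI digestion and capillary electrophoresis, relative to DMSO.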
# [6] = molecular target: chicken Estrogen Receptor (ERa), ESR1 (gene 396099) (UniProt P06212); assay: ATG_chERa_XSP2: Attagene TRANS-FACTORIAL Multi-Species (XSP2) HepG2 Assay for chicken Estrogen Receptor (ERa) (AID 2283817);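 note: actives raise reporter signal above DMSO so AC50 reflects ER activation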
# Sequence of chicken Estrogen Receptor (ERa), ESR1 (gene 396099) (P06212 whole entry, looked up, the tested form may be a part): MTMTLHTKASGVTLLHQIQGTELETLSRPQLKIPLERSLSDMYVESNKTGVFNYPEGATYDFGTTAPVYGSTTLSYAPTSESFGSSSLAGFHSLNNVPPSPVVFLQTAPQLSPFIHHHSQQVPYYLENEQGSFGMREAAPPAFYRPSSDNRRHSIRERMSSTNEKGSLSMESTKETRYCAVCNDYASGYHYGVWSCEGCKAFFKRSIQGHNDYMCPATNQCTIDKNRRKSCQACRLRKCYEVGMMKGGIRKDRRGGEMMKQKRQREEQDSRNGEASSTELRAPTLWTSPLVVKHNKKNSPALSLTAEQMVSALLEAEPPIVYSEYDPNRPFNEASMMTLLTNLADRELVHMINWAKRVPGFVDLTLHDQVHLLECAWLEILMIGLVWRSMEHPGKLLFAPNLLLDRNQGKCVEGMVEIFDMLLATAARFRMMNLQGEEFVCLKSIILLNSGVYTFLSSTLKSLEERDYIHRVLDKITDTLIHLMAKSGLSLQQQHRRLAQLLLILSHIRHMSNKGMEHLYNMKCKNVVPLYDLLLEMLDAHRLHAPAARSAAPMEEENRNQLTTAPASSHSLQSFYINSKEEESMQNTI
# Summary of the method: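 Transient MRTU transfection of HepG2 → 24 h chemical dosing → TriZol RNA, oligo(dT) RT → PCR, 6-FAM primer extension, HpaI digest → CE quantitation of chicken ERa-Gal4-driven reporter mRNA. Positive direction vs DMSO.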
# [7] = ATG_M_61_XSP1: Attagene TRANS-FACTORIAL Multi-Species (XSP1) HepG2 Assay for M61 Transcription Factor (Internal Marker) (AID 2283797)
# Summary of the method: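 HepG2 cells transiently transfected with multiplexed GAL4-driven reporter units, dosed 24 h with 3 nM 6-alpha-fluorotestosterone present. Reporter mRNA quantified by RT-PCR, 6-FAM labelling, HpaI digestion and capillary electrophoresis; internal-marker background control, gain of signal versus DMSO.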
# [8] = molecular target: frog Thyroid hormone Receptor alpha (TRa), thra-a (gene 397942) (UniProt P15204); assay: ATG_frTRa_XSP1: Attagene TRANS-FACTORIAL Multi-Species (XSP1) HepG2 Assay for frog Thyroid hormone Receptor alpha (TRa) (AID 2283804)
# Sequence of frog Thyroid hormone Receptor alpha (TRa), thra-a (gene 397942) (P15204 whole entry, looked up, the tested form may be a part): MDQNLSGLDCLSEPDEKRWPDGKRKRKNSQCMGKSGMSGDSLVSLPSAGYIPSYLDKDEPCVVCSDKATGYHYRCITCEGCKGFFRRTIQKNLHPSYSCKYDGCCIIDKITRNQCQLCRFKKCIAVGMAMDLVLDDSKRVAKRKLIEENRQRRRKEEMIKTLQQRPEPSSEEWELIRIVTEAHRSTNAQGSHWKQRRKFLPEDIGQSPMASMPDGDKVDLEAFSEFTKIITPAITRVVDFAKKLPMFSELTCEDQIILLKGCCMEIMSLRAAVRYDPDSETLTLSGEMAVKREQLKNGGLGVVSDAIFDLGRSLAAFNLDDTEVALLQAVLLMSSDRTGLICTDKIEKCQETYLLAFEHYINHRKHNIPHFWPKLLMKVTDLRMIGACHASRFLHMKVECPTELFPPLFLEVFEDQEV
# Summary of the method: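 HepG2 cells transiently transfected with frog TRa-GAL4 chimeric reporter units, dosed 24 hr with 3 nM 6-alpha-fluorotestosterone present; reporter mRNA quantified by RT-PCR, fluorescent labelling and capillary electrophoresis, gain of signal versus DMSO.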
# [9] = test system: turtle Thyroid Hormone Receptor, alpha (TRa), gene 101949057; assay: ATG_trTRa_XSP1: Attagene TRANS-FACTORIAL Multi-Species (XSP1) HepG2 Assay for turtle Thyroid Hormone Receptor, alpha (TRa) (AID 2283806)
# Summary of the method: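 HepG2 cells transiently transfected with GAL4-UAS reporter units and chimeric receptor-Gal4 constructs, with 3 nM 6-alpha-fluorotestosterone present. Reporter mRNA was quantified 24 h after dosing by RT-PCR, 6-FAM labelling and capillary electrophoresis; gain of signal versus DMSO.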
# [10] = molecular target: zebrafish Thyroid Hormone Receptor alpha (TRa), thraa (gene 30670) (UniProt Q98867); assay: ATG_zfTRa_XSP1: Attagene TRANS-FACTORIAL Multi-Species (XSP1) HepG2 Assay for zebrafish Thyroid Hormone Receptor alpha (TRa) (AID 2283807)
# Sequence of zebrafish Thyroid Hormone Receptor alpha (TRa), thraa (gene 30670) (Q98867 whole entry, looked up, the tested form may be a part): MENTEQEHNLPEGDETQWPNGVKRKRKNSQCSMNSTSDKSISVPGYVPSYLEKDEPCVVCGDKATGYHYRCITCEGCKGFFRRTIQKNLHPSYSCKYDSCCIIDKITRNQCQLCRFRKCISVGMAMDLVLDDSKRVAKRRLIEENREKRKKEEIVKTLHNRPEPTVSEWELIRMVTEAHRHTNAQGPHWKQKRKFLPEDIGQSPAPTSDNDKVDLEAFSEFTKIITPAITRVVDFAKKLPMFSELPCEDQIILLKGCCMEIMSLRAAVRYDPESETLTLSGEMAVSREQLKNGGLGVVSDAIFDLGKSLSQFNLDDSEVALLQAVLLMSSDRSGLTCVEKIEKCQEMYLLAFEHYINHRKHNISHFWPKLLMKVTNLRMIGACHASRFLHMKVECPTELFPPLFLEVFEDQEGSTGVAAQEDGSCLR
# Summary of the method: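 HepG2 cells transiently transfected with GAL4-UAS reporter units including a zebrafish TRa–Gal4 chimera, dosed 24 h with 3 nM 6-alpha-fluorotestosterone present. Reporter mRNA quantified by RT-PCR and capillary electrophoresis; gain versus DMSO.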
# [11] = molecular target: zebrafish Thyroid Hormone Receptor beta (TRb), thrb (gene 30607) (UniProt Q9PVE4); assay: ATG_zfTRb_XSP1: Attagene TRANS-FACTORIAL Multi-Species (XSP1) HepG2 Assay for zebrafish Thyroid Hormone Receptor beta (TRb) (AID 2283809)
# Sequence of zebrafish Thyroid Hormone Receptor beta (TRb), thrb (gene 30607) (Q9PVE4 whole entry, looked up, the tested form may be a part): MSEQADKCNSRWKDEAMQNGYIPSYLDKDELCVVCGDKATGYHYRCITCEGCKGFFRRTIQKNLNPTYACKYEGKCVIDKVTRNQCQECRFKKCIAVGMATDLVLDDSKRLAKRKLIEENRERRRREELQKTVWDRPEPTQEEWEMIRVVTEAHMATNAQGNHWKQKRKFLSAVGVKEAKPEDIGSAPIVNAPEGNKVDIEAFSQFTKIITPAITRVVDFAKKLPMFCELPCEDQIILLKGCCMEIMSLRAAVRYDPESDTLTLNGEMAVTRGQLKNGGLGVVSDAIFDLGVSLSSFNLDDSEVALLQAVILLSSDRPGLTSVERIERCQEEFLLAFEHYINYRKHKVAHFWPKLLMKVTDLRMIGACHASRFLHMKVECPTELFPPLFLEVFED
# Summary of the method: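 HepG2 cells transiently transfected with multiplexed GAL4-UAS reporter units expressing chimeric zebrafish TRb–Gal4. Dosed 24 h with 3 nM 6-alpha-fluorotestosterone present; reporter mRNA measured by RT-PCR, HpaI digestion and capillary electrophoresis; gain of signal versus DMSO.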
# [12] = ATG_XTT_Cytotoxicity_XSP1: Cytotoxicity Assessment in the Attagene TRANS-FACTORIAL Multi-Species (XSP1) HepG2 Assay (AID 2283810)
# Summary of the method: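 XTT viability readout taken at 24 hours post-dosing in HepG2 liver cells co-treated with 3 nM 6-alpha-fluorotestosterone. Signal loss relative to DMSO controls reflects cytotoxicity.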
# [13] = molecular target: GAL4 Transcription Factor (Internal Marker), GAL4 (gene 855828) (UniProt P04386); assay: ATG_GAL4_XSP2: Attagene TRANS-FACTORIAL Multi-Species (XSP2) HepG2 Assay for GAL4 Transcription Factor (Internal Marker) (AID 2283814);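 note: GAL4 reporter mRNA background control in MRTU transfected cells not a receptor target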
# Sequence of GAL4 Transcription Factor (Internal Marker), GAL4 (gene 855828) (P04386 whole entry, looked up, the tested form may be a part): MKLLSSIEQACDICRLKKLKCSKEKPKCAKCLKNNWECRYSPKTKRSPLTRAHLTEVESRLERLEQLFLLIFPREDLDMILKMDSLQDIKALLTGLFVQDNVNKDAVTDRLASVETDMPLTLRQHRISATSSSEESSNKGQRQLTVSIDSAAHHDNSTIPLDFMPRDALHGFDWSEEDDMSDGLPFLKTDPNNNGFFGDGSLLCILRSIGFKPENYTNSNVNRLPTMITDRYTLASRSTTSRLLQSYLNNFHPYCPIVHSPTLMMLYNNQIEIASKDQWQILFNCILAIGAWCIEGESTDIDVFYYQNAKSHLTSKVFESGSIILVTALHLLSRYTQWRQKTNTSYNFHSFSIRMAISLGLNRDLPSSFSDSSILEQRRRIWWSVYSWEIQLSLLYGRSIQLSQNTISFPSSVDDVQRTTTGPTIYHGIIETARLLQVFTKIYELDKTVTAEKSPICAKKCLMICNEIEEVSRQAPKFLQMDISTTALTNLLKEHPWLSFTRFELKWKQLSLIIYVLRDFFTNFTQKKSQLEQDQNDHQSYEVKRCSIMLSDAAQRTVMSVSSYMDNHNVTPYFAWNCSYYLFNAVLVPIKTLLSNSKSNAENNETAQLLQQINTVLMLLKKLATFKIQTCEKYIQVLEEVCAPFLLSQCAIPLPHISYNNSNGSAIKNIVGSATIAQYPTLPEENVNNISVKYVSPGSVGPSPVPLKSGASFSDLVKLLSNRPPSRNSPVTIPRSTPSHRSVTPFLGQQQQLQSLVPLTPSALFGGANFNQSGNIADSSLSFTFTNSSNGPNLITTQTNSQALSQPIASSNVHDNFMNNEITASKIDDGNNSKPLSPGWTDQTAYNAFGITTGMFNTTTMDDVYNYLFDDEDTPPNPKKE
# Summary of the method: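 HepG2 cells transiently transfected with GAL4-UAS reporter units, stimulated with 3 nM 6-alpha-fluorotestosterone plus 1.5 nM norgestrel, dosed 24 h. Reporter mRNA by RT-PCR/capillary electrophoresis; gain-of-signal fit versus DMSO, background control.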
# [14] = ATG_M_32_XSP1: Attagene TRANS-FACTORIAL Multi-Species (XSP1) HepG2 Assay for M32 Transcription Factor (Internal Marker) (AID 2283799)
# Summary of the method: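 HepG2 cells transiently transfected with multi-species TRANS reporter units, dosed 24 h with 3 nM 6-alpha-fluorotestosterone present. Internal-marker reporter mRNA quantified by RT-PCR and capillary electrophoresis; positive-direction fit versus DMSO.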
# [15] = molecular target: Peroxisome proliferator-activated receptor gamma (Homo sapiens) (UniProt P37231); assay: ATG_hPPARg_XSP1: Attagene TRANS-FACTORIAL Multi-Species (XSP1) HepG2 Assay for human Peroxisome Proliferator-activated Receptor gamma (PPARg) (AID 2283800)
# Summary of the method: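 HepG2 cells transiently transfected with GAL4-UAS reporter units carrying chimeric NR-Gal4 proteins; 3 nM 6-alpha-fluorotestosterone present. After 24 h dosing, reporter mRNA quantified by RT-PCR and capillary electrophoresis; gain of signal relative to DMSO.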
# [16] = molecular target: mouse Peroxisome Proliferator-activated Receptor gamma (PPARg), Pparg (gene 19016) (UniProt P37238); assay: ATG_mPPARg_XSP1: Attagene TRANS-FACTORIAL Multi-Species (XSP1) HepG2 Assay for mouse Peroxisome Proliferator-activated Receptor gamma (PPARg) (AID 2283802)
# Sequence of mouse Peroxisome Proliferator-activated Receptor gamma (PPARg), Pparg (gene 19016) (P37238 whole entry, looked up, the tested form may be a part): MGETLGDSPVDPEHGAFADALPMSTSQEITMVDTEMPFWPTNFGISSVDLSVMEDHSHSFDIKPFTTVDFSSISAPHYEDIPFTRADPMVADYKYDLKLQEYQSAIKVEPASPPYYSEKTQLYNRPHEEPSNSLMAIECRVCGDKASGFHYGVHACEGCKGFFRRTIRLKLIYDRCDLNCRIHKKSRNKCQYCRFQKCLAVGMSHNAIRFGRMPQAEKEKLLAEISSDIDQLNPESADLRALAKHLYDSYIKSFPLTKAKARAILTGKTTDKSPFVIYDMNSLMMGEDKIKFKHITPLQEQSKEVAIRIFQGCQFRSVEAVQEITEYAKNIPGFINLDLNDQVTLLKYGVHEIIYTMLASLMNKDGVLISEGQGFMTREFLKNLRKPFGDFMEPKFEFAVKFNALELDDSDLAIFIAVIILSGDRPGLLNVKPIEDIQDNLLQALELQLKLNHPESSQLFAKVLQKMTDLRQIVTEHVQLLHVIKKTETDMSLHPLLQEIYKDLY
# Summary of the method: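 HepG2 cells transiently transfected with GAL4-UAS reporter units driven by mouse PPARg–GAL4 chimera; 3 nM 6-alpha-fluorotestosterone present. After 24 h dosing, reporter mRNA quantified by RT-PCR, fluorescent labelling and capillary electrophoresis; gain of signal versus DMSO.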
# [17] = molecular target: Nuclear receptor subfamily 1 group I member 2 (Mus musculus) (UniProt O54915); assay: ATG_mPXR_XSP1: Attagene TRANS-FACTORIAL Multi-Species (XSP1) HepG2 Assay for mouse Pregnane X Receptor (PXR) (AID 2283803)
# Sequence of Nuclear receptor subfamily 1 group I member 2 (Mus musculus) (O54915 whole entry, looked up, the tested form may be a part): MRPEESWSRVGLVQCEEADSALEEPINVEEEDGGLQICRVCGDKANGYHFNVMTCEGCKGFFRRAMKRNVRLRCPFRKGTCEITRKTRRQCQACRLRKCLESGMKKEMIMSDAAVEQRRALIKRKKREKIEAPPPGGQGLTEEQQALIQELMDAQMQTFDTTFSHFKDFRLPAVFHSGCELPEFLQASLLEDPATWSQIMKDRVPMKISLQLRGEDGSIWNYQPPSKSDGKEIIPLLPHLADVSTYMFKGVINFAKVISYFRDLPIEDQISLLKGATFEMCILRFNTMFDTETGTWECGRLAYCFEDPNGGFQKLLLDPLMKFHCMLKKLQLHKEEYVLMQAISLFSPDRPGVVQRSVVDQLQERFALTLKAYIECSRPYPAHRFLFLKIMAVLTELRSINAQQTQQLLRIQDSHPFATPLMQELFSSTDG
# Summary of the method: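 Transiently transfected HepG2 cells expressing a receptor-Gal4 chimera drive a GAL4-UAS reporter; 3 nM 6-alpha-fluorotestosterone included. Reporter mRNA read 24 h post-dose by RT-PCR and capillary electrophoresis; gain of signal relative to DMSO.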
# [18] = test system: zebrafish Peroxisome Proliferator-activated Receptor gamma (PPARg), gene 557037; assay: ATG_zfPPARg_XSP1: Attagene TRANS-FACTORIAL Multi-Species (XSP1) HepG2 Assay for zebrafish Peroxisome Proliferator-activated Receptor gamma (PPARg) (AID 2283801)
# Summary of the method: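 HepG2 cells transiently transfected with GAL4-UAS reporter units including a zebrafish PPARg–GAL4 chimera, dosed 24 h with 3 nM 6-alpha-fluorotestosterone present. Reporter mRNA quantified by RT-PCR, FAM labelling, HpaI digestion and capillary electrophoresis; induction versus DMSO.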
# [19] = molecular target: human Thyroid hormone Receptor alpha (TRa), THRA (gene 7067) (UniProt P10827); assay: ATG_hTRa_XSP1: Attagene TRANS-FACTORIAL Multi-Species (XSP1) HepG2 Assay for human Thyroid hormone Receptor alpha (TRa) (AID 2283805)
# Summary of the method: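 HepG2 cells transiently transfected with GAL4-UAS reporter units expressing chimeric NR-Gal4 proteins, dosed 24 hours with 3 nM 6-alpha-fluorotestosterone present. Reporter mRNA measured by RT-PCR and capillary electrophoresis; gain of signal fitted versus DMSO.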
# [20] = molecular target: human Thyroid hormone Receptor beta (TRb), THRB (gene 7068) (UniProt P10828); assay: ATG_hTRb_XSP1: Attagene TRANS-FACTORIAL Multi-Species (XSP1) HepG2 Assay for human Thyroid hormone Receptor beta (TRb) (AID 2283808)
# Summary of the method: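 HepG2 cells transiently transfected with reporter units driving GAL4-UAS reporters for chimeric NR-Gal4 proteins; 24 h chemical exposure with 3 nM 6-alpha-fluorotestosterone present. Reporter mRNA quantified by RT-PCR and capillary electrophoresis, gain of signal versus DMSO.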
smiles,measurement,setting,value
O=C(O)Cc1cc(I)c(Oc2ccc(O)c(I)c2)c(I)c1,outcome,[1],inactive
same,outcome,[2],inactive
same,outcome,[3],inactive
same,outcome,[4],inactive
same,outcome,[5],inactive
same,outcome,[6],inactive
C[C@]12CC[C@@H]3c4ccc(O)cc4CC[C@H]3[C@@H]1CCC2=O,outcome,[7],inactive
same,outcome,[8],inactive
same,outcome,[9],inactive
same,outcome,[10],inactive
same,outcome,[11],inactive
same,outcome,[12],inactive
same,outcome,[1],inactive
same,AC50,[2],5.33 nM (active)
same,AC50,[5],0.0105 µM (active)
same,AC50,[6],4.28 nM (active)
CC1(C)NC(=O)N(c2ccc([N+](=O)[O-])c(C(F)(F)F)c2)C1=O,outcome,[2],inactive
same,outcome,[3],inactive
same,outcome,[13],inactive
same,outcome,[5],inactive
same,AC50,[6],43000 nM (active)
same,outcome,[6],inactive
Cc1c2ccccc2c(C)c2c1ccc1ccccc12,outcome,[7],inactive
same,outcome,[14],inactive
same,AC50,[15],23.2 µM (active)
same,AC50,[16],13.8 µM (active)
same,AC50,[17],0.828 µM (active)
same,AC50,[11],60.9 µM (active)
same,AC50,[12],33.2 µM (active)
same,outcome,[1],inactive
same,AC50,[2],1530 nM (active)
same,AC50,[3],24.7 µM (active)
same,outcome,[13],inactive
same,outcome,[4],inactive
same,outcome,[5],inactive
same,AC50,[6],8830 nM (active)
O=c1c(-c2ccc(O)cc2)coc2cc(O)cc(O)c12,outcome,[1],inactive
same,AC50,[2],213 nM (active) and 25.4 nM (active)
same,outcome,[13],inactive
same,outcome,[4],inactive
same,AC50,[6],467 nM (active) and 29.3 nM (active)
CC/C(=C(/CC)c1ccc(O)cc1)c1ccc(O)cc1,outcome,[7],inactive
same,outcome,[8],inactive
same,outcome,[9],inactive
same,outcome,[10],inactive
same,outcome,[11],inactive
same,outcome,[12],inactive
same,outcome,[1],inactive
same,AC50,[2],0.138 nM (active)
same,AC50,[5],0.00141 µM (active)
same,AC50,[6],0.0727 nM (active)
CC(C)(c1cc(Br)c(O)c(Br)c1)c1cc(Br)c(O)c(Br)c1,outcome,[7],inactive
same,outcome,[14],inactive
same,AC50,[18],9.55 µM (active)
same,AC50,[16],2.06 µM (active)
same,outcome,[17],inactive
same,AC50,[8],3.79 µM (active)
same,AC50,[19],3.39 µM (active)
same,outcome,[9],inactive
same,outcome,[10],inactive
same,outcome,[20],inactive
same,AC50,[11],13.9 µM (active)
same,outcome,[1],inactive
same,outcome,[2],inactive
same,outcome,[3],inactive
same,outcome,[6],inactive
